Reference: PubChem BioAssay (EPA / NIEHS)
Active and inactive are the calls of the source. Rule for the calls: active = hit-call score of the fitted dose curve at least 0.9, where 1 is the maximum; inactive = score below 0.9.

Experiments:
[1] = ATG_GLI_CIS: Attagene CIS-FACTORIAL HepG2 Assay for human Zinc Finger Protein GLI1 (AID 2282945); details: HepG2, Attagene cis-factorial reporter mRNA, GLI element; actives raise or lower the signal
Summary of the method: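 Bidirectional curve fits relative to DMSO, using reporter mRNA levels from RT-PCR plus capillary electrophoresis. Cells were HepG2 transiently carrying cis-regulated reporter constructs, harvested 24 h after dosing.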

[2] = biological target: Bile acid receptor (Homo sapiens) (UniProt Q96RI1); test: ATG_IR1_CIS: Attagene CIS-FACTORIAL HepG2 Assay for human Nuclear Receptor Subfamily 1 Group H Member 4 (NR1H4), IR1 submotif (AID 2282946); details: IR1 reporter transcription, actives raise or lower the signal
Summary of the method: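 HepG2 cells transiently transfected with multiplexed cis-element reporter units read endogenous transcription factor activity. After 24 h compound exposure, reporter mRNA was quantified by RT-PCR, fluorescent labelling, HpaI digestion and capillary electrophoresis; bidirectional fitting versus DMSO baseline.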

[3] = ATG_GRE_CIS: Attagene CIS-FACTORIAL HepG2 Assay for human Glucocorticoid Response Elements (GRE) (AID 2282947); details: HepG2 GRE cis-reporter, Attagene multiplex mRNA; actives raise or lower the signal
Summary of the method: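 Reporter transcripts read by RT-PCR with capillary electrophoresis fluorescence after a 24 h chemical exposure of HepG2 cells transiently transfected with multiple cis-element reporter units. Gain or loss fitted against DMSO.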

[4] = ATG_ISRE_CIS: Attagene CIS-FACTORIAL HepG2 Assay for human Interferon Regulatory Factor 1 (IRF1) binding to an Interferon-Stimulated Response Element (ISRE) (AID 2282948); details: HepG2 ISRE cis-reporter (Attagene), mRNA transcription readout; actives raise or lower the signal
Summary of the method: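 Signal reflects induction or loss of ISRE-linked reporter mRNA in transiently transfected HepG2 cells after a 24 h treatment, detected by fluorescent RT-PCR fragments on capillary electrophoresis and normalised to DMSO.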

[5] = ATG_M_32_CIS: Attagene CIS-FACTORIAL HepG2 Assay for M32 Transcription Factor (Internal Marker) (AID 2282949); details: HepG2 Attagene cis-factorial M32 reporter, mRNA; actives raise or lower the signal;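 note: background control marker of the multiplexed CIS panel rather than a real target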
Summary of the method: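 HepG2 human liver cells transiently transfected with cis-promoter-driven multiple reporter transcription units, dosed 24 h. Reporter mRNA quantified by RT-PCR, FAM-labelled primer extension, HpaI digest and capillary electrophoresis; bidirectional fit versus DMSO baseline.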

[6] = ATG_M_06_CIS: Attagene CIS-FACTORIAL HepG2 Assay for M06 Transcription Factor (Internal Marker) (AID 2282950); details: HepG2 Attagene CIS-FACTORIAL M06 internal marker reporter; actives raise or lower the signal
Summary of the method: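 Internal background marker within multiplexed cis-reporter HepG2 system. Cells transiently transfected, dosed 24 h; reporter mRNA measured by RT-PCR, HpaI digestion and capillary electrophoresis. Bidirectional fit relative to DMSO.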

[7] = biological target: Hypoxia-inducible factor 1-alpha (Homo sapiens) (UniProt Q16665); test: ATG_HIF1a_CIS: Attagene CIS-FACTORIAL HepG2 Assay for human Hypoxia Inducible Factor 1 (HIF1A) (AID 2282951); details: HepG2 Attagene cis-factorial HIF1a reporter transcription; actives raise or lower the signal
Summary of the method: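 Fluorescence intensity of capillary-separated, 6-FAM-labelled reporter amplicons gives mRNA induction in HepG2 cells carrying transfected cis-promoter reporter units; cells exposed 24 h, responses fitted up or down from DMSO.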

[8] = biological target: Hepatocyte nuclear factor 6 (Homo sapiens) (UniProt Q9UBC0); test: ATG_HNF6_CIS: Attagene CIS-FACTORIAL HepG2 Assay for human Hepatocyte Nuclear Factor 6 (HNF6) (AID 2282952); details: HepG2 Attagene cis-factorial HNF6 reporter transcription; actives raise or lower the signal
Summary of the method: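 Twenty-four-hour chemical treatment of reporter-transfected HepG2 cells precedes RNA isolation, DNase-treated reverse transcription and PCR of reporter sequences. Labelled fragments are sized by capillary electrophoresis and fitted bidirectionally versus DMSO.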

[9] = biological target: Heat shock factor protein 1 (Homo sapiens) (UniProt Q00613); test: ATG_HSE_CIS: Attagene CIS-FACTORIAL HepG2 Assay for human Heat Shock Transcription Factor 1 (HSE) (AID 2282953); details: HepG2 HSE cis-reporter, Attagene RNA transcription; actives raise or lower the signal
Summary of the method: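 HepG2 cells transfected with cis-promoter reporter units sensing endogenous transcription factor activity; reporter mRNA quantified 24 h post-dose by RT-PCR and capillary electrophoresis of 6-FAM-labelled products. Bidirectional fitting against DMSO.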

[10] = ATG_MRE_CIS: Attagene CIS-FACTORIAL HepG2 Assay for human Metal Responsive Element (MRE) (AID 2282954); details: HepG2 MRE cis-reporter transcription, Attagene multiplex; actives raise or lower the signal
Summary of the method: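 Endogenous MRE-dependent transcription read as reporter mRNA in transiently transfected human HepG2 cells at 24 h. RNA reverse-transcribed, PCR-amplified, labelled and resolved by capillary electrophoresis; gain or loss relative to DMSO.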

[11] = ATG_PBREM_CIS: Attagene CIS-FACTORIAL HepG2 Assay for human Phenobarbital-responsive Enhancer Module (PBREM) (AID 2282955); details: HepG2 PBREM cis-reporter, Attagene multiplexed transcription; actives raise or lower the signal
Summary of the method: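 Cells were transfected with cis-element reporter units and treated for 24 h, after which RNA was extracted and reporter transcripts measured by RT-PCR and capillary electrophoresis.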

[12] = biological target: Paired box protein Pax-6 (Homo sapiens) (UniProt P26367); test: ATG_Pax6_CIS: Attagene CIS-FACTORIAL HepG2 Assay for human Paired Box 6 (PAX6) (AID 2282956); details: HepG2 CIS-FACTORIAL PAX6 reporter transcription, RNA readout; actives raise or lower the signal
Summary of the method: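 Values derive from bidirectional curve fitting of reporter mRNA signal relative to DMSO. HepG2 cells bearing transfected cis-regulated MRTUs were exposed for 24 h; transcripts were read by RT-PCR and capillary electrophoresis.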

[13] = ATG_PXRE_CIS: Attagene CIS-FACTORIAL HepG2 Assay for human Pregnane X Receptor Element (PXRE) (AID 2282957); details: HepG2 Attagene CIS-FACTORIAL PXRE reporter, mRNA; actives raise or lower the signal
Summary of the method: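 Bidirectional activity, baselined to DMSO, derived from reporter mRNA fluorescence (RT-PCR plus capillary electrophoresis) in HepG2 cells bearing cis-promoter reporter units, 24 h exposure.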

[14] = ATG_PPRE_CIS: Attagene CIS-FACTORIAL HepG2 Assay for human Peroxisome Proliferator-activated Response Element (PPRE) (AID 2282958); details: HepG2 PPRE cis-element reporter, Attagene transcription factor profiling; actives raise or lower the signal
Summary of the method: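 In this cell-based multiplex, a PPRE cis element drives a reporter sequence in transiently transfected HepG2 cells. Following 24 h treatment, labeled cDNA amplicons are sized and quantified by capillary electrophoresis, with DMSO defining baseline.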

[15] = ATG_RORE_CIS: Attagene CIS-FACTORIAL HepG2 Assay for human RAR-related Orphan Receptor Element (RORE) (AID 2282959); details: HepG2 Attagene cis-factorial RORE reporter, mRNA; actives raise or lower the signal
Summary of the method: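 Endogenous factor activity at a cis response element is read as reporter transcript levels in HepG2 cells, 24 h post-dose. Transcripts are quantified by RT-PCR with capillary electrophoresis, and data fitted in both directions against DMSO.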

[16] = ATG_Sox_CIS: Attagene CIS-FACTORIAL HepG2 Assay for human SRY-box transcription factor (SOX) (AID 2282960); details: HepG2 Attagene cis-factorial SOX reporter, mRNA; actives raise or lower the signal
Summary of the method: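 Measures mRNA induction of a SOX1-associated reporter in HepG2 after 24 h dosing. Fluorescently labelled RT-PCR fragments are separated by capillary electrophoresis, and gain or loss relative to DMSO control is fitted.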

[17] = ATG_SREBP_CIS: Attagene CIS-FACTORIAL HepG2 Assay for human Sterol Regulatory Element Binding (SREBP) (AID 2282962); details: HepG2 Attagene cis-factorial SREBP reporter, mRNA; actives raise or lower the signal
Summary of the method: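 Values derive from bidirectional curve fitting with DMSO as baseline. The underlying measurement is reporter mRNA from cis-element-regulated units in transiently transfected HepG2, quantified by RT-PCR and capillary electrophoresis after 24 h exposure.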

[18] = biological target: Signal transducer and activator of transcription 3 (Homo sapiens) (UniProt P40763); test: ATG_STAT3_CIS: Attagene CIS-FACTORIAL HepG2 Assay for human Signal Transducer and Activator of Transcription 3 (STAT3) (AID 2282963); details: HepG2, Attagene cis-factorial STAT3 reporter transcription; actives raise or lower the signal
Summary of the method: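 Readout is reporter transcript quantified by RT-PCR and capillary electrophoresis, with 6-FAM primer extension and HpaI digestion. Total RNA is taken 24 h after dosing transiently transfected HepG2 carrying cis-regulated reporter units. Bidirectional fit against DMSO.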

[19] = ATG_TA_CIS: Attagene CIS-FACTORIAL HepG2 Assay for human TA Basal Promoter (AID 2282964); details: HepG2 Attagene CIS-factorial TA basal promoter reporter; actives raise or lower the signal
Summary of the method: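 HepG2 cells transiently transfected with multiple reporter units under cis promoter elements, reporting endogenous transcription factor activity; this endpoint tracks the TA basal promoter as background control. Reporter mRNA after 24 h dosing measured by RT-PCR/capillary electrophoresis; bidirectional fits versus DMSO.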

[20] = biological target: Transcription factor Sp1 (Homo sapiens) (UniProt P08047); test: ATG_Sp1_CIS: Attagene CIS-FACTORIAL HepG2 Assay for human Specificity Protein 1 (Sp1) (AID 2282961); details: HepG2 Sp1 cis-reporter transcription, actives raise or lower the signal
Summary of the method: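 Cells: HepG2, transiently transfected with cis-regulated multiplexed reporters. Exposure: 24 h. Detection: reporter transcripts amplified, fluorescently labeled, restriction-digested and sized by capillary electrophoresis. Analysis: bidirectional fit relative to DMSO.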

Measured: AC50

Signal transducer and activator of transcription 3 (Homo sapiens), sequence (P40763 whole entry, looked up): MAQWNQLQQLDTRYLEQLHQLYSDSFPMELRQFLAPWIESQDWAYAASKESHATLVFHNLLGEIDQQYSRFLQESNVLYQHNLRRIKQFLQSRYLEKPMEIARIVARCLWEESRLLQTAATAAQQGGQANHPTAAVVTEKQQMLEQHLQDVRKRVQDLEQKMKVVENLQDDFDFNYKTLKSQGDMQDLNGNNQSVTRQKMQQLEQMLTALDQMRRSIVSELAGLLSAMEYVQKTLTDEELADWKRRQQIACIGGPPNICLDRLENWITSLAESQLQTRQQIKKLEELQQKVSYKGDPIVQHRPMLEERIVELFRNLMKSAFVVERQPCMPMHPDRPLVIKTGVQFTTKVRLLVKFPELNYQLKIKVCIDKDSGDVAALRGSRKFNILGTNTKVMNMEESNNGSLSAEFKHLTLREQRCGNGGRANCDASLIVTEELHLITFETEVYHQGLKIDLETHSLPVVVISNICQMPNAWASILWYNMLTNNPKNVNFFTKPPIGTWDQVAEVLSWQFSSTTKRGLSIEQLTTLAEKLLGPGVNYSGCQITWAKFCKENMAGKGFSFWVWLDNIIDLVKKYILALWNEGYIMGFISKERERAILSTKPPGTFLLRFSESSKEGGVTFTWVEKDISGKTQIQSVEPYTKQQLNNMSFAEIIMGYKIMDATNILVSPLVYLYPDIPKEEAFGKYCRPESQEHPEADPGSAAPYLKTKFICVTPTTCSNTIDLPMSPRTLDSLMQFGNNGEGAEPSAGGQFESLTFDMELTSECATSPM
Heat shock factor protein 1 (Homo sapiens), sequence (Q00613 whole entry, looked up): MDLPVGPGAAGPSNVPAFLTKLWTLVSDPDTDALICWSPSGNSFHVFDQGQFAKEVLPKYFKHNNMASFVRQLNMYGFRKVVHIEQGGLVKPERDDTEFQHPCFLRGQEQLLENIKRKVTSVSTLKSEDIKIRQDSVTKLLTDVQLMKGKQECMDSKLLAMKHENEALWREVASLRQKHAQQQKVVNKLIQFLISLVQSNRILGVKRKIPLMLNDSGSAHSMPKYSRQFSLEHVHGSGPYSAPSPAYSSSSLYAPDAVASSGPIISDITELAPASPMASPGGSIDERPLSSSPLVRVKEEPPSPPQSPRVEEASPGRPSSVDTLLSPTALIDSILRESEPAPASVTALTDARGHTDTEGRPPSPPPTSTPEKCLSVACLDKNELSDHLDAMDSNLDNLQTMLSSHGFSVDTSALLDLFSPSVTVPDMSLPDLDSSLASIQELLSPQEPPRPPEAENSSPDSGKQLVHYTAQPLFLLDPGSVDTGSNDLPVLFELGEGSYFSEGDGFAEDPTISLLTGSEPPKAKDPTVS
Hepatocyte nuclear factor 6 (Homo sapiens), sequence (Q9UBC0 whole entry, looked up, the tested form may be a part): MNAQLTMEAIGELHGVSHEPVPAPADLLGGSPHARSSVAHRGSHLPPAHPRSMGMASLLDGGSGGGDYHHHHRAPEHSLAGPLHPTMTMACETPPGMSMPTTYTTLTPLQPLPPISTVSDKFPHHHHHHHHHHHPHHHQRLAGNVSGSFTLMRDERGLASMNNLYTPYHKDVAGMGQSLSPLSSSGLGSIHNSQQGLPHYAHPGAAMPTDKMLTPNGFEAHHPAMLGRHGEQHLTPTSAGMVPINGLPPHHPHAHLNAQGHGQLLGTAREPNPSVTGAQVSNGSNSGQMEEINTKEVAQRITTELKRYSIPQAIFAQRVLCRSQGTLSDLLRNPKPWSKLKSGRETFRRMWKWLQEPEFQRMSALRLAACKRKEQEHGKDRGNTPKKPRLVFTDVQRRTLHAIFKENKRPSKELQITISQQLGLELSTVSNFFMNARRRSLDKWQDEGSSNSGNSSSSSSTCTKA
Bile acid receptor (Homo sapiens), sequence (Q96RI1 whole entry, looked up): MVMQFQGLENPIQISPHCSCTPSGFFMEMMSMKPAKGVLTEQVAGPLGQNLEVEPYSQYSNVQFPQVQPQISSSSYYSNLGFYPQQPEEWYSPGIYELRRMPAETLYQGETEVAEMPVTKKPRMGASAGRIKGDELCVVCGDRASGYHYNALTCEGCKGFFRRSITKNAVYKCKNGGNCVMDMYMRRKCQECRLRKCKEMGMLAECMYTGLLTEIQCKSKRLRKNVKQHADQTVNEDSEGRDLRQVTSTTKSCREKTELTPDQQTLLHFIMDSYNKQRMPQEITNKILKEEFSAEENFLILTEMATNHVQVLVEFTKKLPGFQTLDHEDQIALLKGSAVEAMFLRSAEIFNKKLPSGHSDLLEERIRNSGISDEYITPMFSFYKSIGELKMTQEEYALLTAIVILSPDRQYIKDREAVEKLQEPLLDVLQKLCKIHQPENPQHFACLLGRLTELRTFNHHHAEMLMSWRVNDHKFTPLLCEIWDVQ
Transcription factor Sp1 (Homo sapiens), sequence (P08047 whole entry, looked up): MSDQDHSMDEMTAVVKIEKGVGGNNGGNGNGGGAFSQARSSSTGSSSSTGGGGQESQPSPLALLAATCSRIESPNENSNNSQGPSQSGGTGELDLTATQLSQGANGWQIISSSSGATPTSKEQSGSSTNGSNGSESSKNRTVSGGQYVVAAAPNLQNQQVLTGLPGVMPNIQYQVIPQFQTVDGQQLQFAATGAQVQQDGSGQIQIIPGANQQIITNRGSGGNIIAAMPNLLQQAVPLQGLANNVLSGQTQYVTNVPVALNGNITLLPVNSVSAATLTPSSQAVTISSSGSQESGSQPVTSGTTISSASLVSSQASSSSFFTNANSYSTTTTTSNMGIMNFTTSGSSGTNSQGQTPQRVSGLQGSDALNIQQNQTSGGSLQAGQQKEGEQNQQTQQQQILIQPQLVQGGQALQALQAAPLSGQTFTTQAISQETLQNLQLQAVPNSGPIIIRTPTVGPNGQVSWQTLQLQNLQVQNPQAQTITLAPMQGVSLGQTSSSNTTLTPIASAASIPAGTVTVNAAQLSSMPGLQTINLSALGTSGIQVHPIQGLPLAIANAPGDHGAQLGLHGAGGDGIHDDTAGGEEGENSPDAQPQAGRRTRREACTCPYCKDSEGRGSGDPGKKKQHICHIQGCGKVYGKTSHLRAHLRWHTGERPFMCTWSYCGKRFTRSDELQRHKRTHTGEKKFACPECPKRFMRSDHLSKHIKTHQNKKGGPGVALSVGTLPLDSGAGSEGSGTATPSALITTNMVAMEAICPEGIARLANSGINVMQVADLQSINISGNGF
Paired box protein Pax-6 (Homo sapiens), sequence (P26367 whole entry, looked up): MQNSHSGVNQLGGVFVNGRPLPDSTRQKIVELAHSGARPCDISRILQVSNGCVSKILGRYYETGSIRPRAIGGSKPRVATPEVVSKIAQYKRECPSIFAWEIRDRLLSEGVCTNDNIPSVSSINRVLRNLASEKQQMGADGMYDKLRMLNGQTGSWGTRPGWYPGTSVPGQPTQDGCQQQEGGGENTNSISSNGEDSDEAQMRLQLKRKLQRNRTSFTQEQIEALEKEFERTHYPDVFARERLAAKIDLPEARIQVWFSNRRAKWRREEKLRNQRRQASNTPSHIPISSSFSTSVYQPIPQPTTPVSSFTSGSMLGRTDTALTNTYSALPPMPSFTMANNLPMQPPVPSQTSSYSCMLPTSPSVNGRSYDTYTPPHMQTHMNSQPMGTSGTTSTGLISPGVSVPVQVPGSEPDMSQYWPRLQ
Hypoxia-inducible factor 1-alpha (Homo sapiens), sequence (Q16665 whole entry, looked up): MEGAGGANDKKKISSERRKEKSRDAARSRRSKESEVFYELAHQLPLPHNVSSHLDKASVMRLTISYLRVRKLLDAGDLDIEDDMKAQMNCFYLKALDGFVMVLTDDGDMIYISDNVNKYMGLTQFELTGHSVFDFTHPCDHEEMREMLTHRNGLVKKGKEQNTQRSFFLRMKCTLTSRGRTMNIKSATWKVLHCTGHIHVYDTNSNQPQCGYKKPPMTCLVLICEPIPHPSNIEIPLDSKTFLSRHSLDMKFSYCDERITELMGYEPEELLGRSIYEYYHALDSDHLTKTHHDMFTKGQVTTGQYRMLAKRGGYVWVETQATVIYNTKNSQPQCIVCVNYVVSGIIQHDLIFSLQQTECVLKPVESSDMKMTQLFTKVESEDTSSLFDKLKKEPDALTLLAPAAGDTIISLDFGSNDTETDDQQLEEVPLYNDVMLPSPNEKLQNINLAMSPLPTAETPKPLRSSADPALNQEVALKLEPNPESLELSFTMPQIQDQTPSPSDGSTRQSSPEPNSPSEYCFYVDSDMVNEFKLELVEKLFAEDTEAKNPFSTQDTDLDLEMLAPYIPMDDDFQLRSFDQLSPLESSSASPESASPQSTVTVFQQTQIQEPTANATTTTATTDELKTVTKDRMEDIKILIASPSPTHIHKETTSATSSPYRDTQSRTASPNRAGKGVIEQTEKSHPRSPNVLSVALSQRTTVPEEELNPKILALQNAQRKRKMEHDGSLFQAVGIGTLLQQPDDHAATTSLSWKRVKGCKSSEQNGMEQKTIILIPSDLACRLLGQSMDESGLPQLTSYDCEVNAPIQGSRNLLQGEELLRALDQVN

CCOCOCC
not listed: [20]
inactive: all other assays above

CCc1cccc(C)c1N(C(=O)C(=O)O)C(C)COC (stereo not drawn)
not listed: [11] | [17]
inactive: all other assays above

COC(F)(C(F)F)C(F)(F)F (stereo not drawn)
not listed: [13] | [17] | [20]
inactive: all other assays above

OCCCCC(F)(F)C(F)(F)C(F)(F)C(F)(F)F
inactive: all assays above

O=S(=O)(OCC(F)(F)F)C(F)(F)C(F)(F)C(F)(F)C(F)(F)F
active: [4] 63.2 µM
not listed: [11] | [13]
inactive: all other assays above

O=c1cccc[nH]1
inactive: all assays above

CCCCOC(=O)[C@H](C)O
not listed: [13]
inactive: all other assays above

O=C1C=CC(=O)N1c1ccc(Cc2ccc(N3C(=O)C=CC3=O)cc2)cc1
active: [7] 46.9 µM | [8] 50.7 µM | [9] 55.2 µM | [12] 33.4 µM | [14] 57.2 µM | [20] 48.4 µM
not listed: [13] | [17]
inactive: all other assays above

OCC(F)(F)C(F)(F)C(F)(F)C(F)(F)C(F)(F)C(F)(F)C(F)(F)C(F)(F)CO
active: [13] 16.6 µM
inactive: all other assays above

O=C=Nc1cccc2c(N=C=O)cccc12
active: [13] 1.82 µM
not listed: [11] | [17]
inactive: all other assays above

Cc1cc(C)c(O)c(C(C)(C)C)c1
not listed: [13]
inactive: all other assays above

CO[Si](CCCOCC1CO1)(OC)OC (stereo not drawn)
not listed: [17]
inactive: all other assays above

CCCCOC(=O)C(C)O (stereo not drawn)
not listed: [13]
inactive: all other assays above

O=C(Cl)C(F)(F)C(F)(F)C(F)(F)C(F)(F)C(F)(F)C(F)(F)F
active: [14] 60.3 µM
not listed: [17]
inactive: all other assays above
